# Test results published in the supplement of paper PMC4466140.
# B1: unnamed (peptide)
# chain: RRRDFGAPANKRPRR
# B2: unnamed (peptide)
# chain: KRKRFNLLLPKPYLT
# Target: AgAbp1
# Test: SPOT peptide array binding signal intensity (averaged, normalized) (arbitrary units (background-subtracted, floor 0; scale differs between SH3 domains)); higher = stronger binding of the SH3 domain to the peptide
# Procedure: (§1)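 GST-tagged SH3 domains from S. cerevisiae (Sc), A. gossypii (Ag), C. albicans (Ca) and S. pombe (Sp) were incubated at 10 ug/ml overnight at 4 C on cellulose SPOT membranes carrying 292 synthetic 15-mer peptides mined from the S. cerevisiae proteome (cysteines replaced by serines). Binding was detected with anti-GST antibody, HRP secondary and chemiluminescence, quantified with Genespotter, and reported as normalized spot intensities averaged over biological replicates.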
row,Binder,SPOT peptide array binding signal intensity
1,B1,45

# Target: AgBbc1
# Test: as above
# Procedure: as §1
row,Binder,SPOT peptide array binding signal intensity
1,B1,223

# Target: AgBem1-D1
# Test: as above
# Procedure: as §1
row,Binder,SPOT peptide array binding signal intensity
1,B1,179

# Target: AgBzz1-D1
# Test: as above
# Procedure: as §1
row,Binder,SPOT peptide array binding signal intensity
1,B1,60

# Target: AgBzz1-D2
# Test: as above
# Procedure: as §1
row,Binder,SPOT peptide array binding signal intensity
1,B1,18

# Target: AgCyk3
# Test: as above
# Procedure: as §1
row,Binder,SPOT peptide array binding signal intensity
1,B1,5

# Target: AgFus1
# Test: as above
# Procedure: as §1
row,Binder,SPOT peptide array binding signal intensity
1,B1,374

# Target: AgHof1
# Test: as above
# Procedure: as §1
row,Binder,SPOT peptide array binding signal intensity
1,B1,57.5

# Target: AgHse1
# Test: as above
# Procedure: as §1
row,Binder,SPOT peptide array binding signal intensity
1,B1,156

# Target: AgLsb1
# Test: as above
# Procedure: as §1
row,Binder,SPOT peptide array binding signal intensity
1,B1,0.75

# Target: AgLsb4
# Test: as above
# Procedure: as §1
row,Binder,SPOT peptide array binding signal intensity
1,B1,56.5

# Target: AgMyo5
# Test: as above
# Procedure: as §1
row,Binder,SPOT peptide array binding signal intensity
1,B1,0.5

# Target: AgNbp2
# Test: as above
# Procedure: as §1
row,Binder,SPOT peptide array binding signal intensity
1,B1,39

# Target: AgRvs167
# Test: as above
# Procedure: as §1
row,Binder,SPOT peptide array binding signal intensity
1,B1,6

# Target: AgSho1
# Test: as above
# Procedure: as §1
row,Binder,SPOT peptide array binding signal intensity
1,B1,10

# Target: AgSla1-D1-D2
# Test: as above
# Procedure: as §1
row,Binder,SPOT peptide array binding signal intensity
1,B1,27.5

# Target: AgSla1-D3
# Test: as above
# Procedure: as §1
row,Binder,SPOT peptide array binding signal intensity
1,B1,4.75

# Target: CaAbp1-D1
# Test: as above
# Procedure: as §1
row,Binder,SPOT peptide array binding signal intensity
1,B1,106

# Target: CaAbp1-D2
# Test: as above
# Procedure: as §1
row,Binder,SPOT peptide array binding signal intensity
1,B1,126

# Target: CaBbc1
# Test: as above
# Procedure: as §1
row,Binder,SPOT peptide array binding signal intensity
1,B1,546

# Target: CaBem1-D1
# Test: as above
# Procedure: as §1
row,Binder,SPOT peptide array binding signal intensity
1,B1,52.5

# Target: CaBzz1-D1
# Test: as above
# Procedure: as §1
row,Binder,SPOT peptide array binding signal intensity
1,B1,116

# Target: CaBzz1-D2
# Test: as above
# Procedure: as §1
row,Binder,SPOT peptide array binding signal intensity
1,B1,124

# Target: CaCyk3
# Test: as above
# Procedure: as §1
row,Binder,SPOT peptide array binding signal intensity
1,B1,17

# Target: CaFus1
# Test: as above
# Procedure: as §1
row,Binder,SPOT peptide array binding signal intensity
1,B1,241

# Target: CaHof1
# Test: as above
# Procedure: as §1
row,Binder,SPOT peptide array binding signal intensity
1,B1,0.5

# Target: CaHse1
# Test: as above
# Procedure: as §1
row,Binder,SPOT peptide array binding signal intensity
1,B1,2.25

# Target: CaLsb1
# Test: as above
# Procedure: as §1
row,Binder,SPOT peptide array binding signal intensity
1,B1,≤ 0

# Target: CaLsb4
# Test: as above
# Procedure: as §1
row,Binder,SPOT peptide array binding signal intensity
1,B1,67.5

# Target: CaMyo5
# Test: as above
# Procedure: as §1
row,Binder,SPOT peptide array binding signal intensity
1,B1,2.25

# Target: CaNbp2
# Test: as above
# Procedure: as §1
row,Binder,SPOT peptide array binding signal intensity
1,B1,138

# Target: CaRvs167
# Test: as above
# Procedure: as §1
row,Binder,SPOT peptide array binding signal intensity
1,B1,16

# Target: CaRvs167-3
# Test: as above
# Procedure: as §1
row,Binder,SPOT peptide array binding signal intensity
1,B1,4.5

# Target: CaSho1
# Test: as above
# Procedure: as §1
row,Binder,SPOT peptide array binding signal intensity
1,B1,116

# Target: CaSla1-D1-D2
# Test: as above
# Procedure: as §1
row,Binder,SPOT peptide array binding signal intensity
1,B1,66

# Target: CaSla1-D3
# Test: as above
# Procedure: as §1
row,Binder,SPOT peptide array binding signal intensity
1,B1,4.75

# Target: ScAbp1
# Test: as above
# Procedure: as §1
row,Binder,SPOT peptide array binding signal intensity
1,B1,79

# Target: ScBbc1
# Test: as above
# Procedure: as §1
row,Binder,SPOT peptide array binding signal intensity
1,B1,65

# Target: ScBem1-D1
# Test: as above
# Procedure: as §1
row,Binder,SPOT peptide array binding signal intensity
1,B1,94

# Target: ScBzz1-D1
# Test: as above
# Procedure: as §1
row,Binder,SPOT peptide array binding signal intensity
1,B1,32

# Target: ScBzz1-D2
# Test: as above
# Procedure: as §1
row,Binder,SPOT peptide array binding signal intensity
1,B1,29

# Target: ScCyk3
# Test: as above
# Procedure: as §1
row,Binder,SPOT peptide array binding signal intensity
1,B1,100

# Target: ScFus1
# Test: as above
# Procedure: as §1
row,Binder,SPOT peptide array binding signal intensity
1,B1,163

# Target: ScHof1
# Test: as above
# Procedure: as §1
row,Binder,SPOT peptide array binding signal intensity
1,B1,2

# Target: ScHse1
# Test: as above
# Procedure: as §1
row,Binder,SPOT peptide array binding signal intensity
1,B1,584

# Target: ScLsb1
# Test: as above
# Procedure: as §1
row,Binder,SPOT peptide array binding signal intensity
1,B1,4.5

# Target: ScLsb2
# Test: as above
# Procedure: as §1
row,Binder,SPOT peptide array binding signal intensity
1,B1,1.5

# Target: ScLsb3
# Test: as above
# Procedure: as §1
row,Binder,SPOT peptide array binding signal intensity
1,B1,810

# Target: ScLsb4
# Test: as above
# Procedure: as §1
row,Binder,SPOT peptide array binding signal intensity
1,B1,15.5

# Target: ScMyo3
# Test: as above
# Procedure: as §1
row,Binder,SPOT peptide array binding signal intensity
1,B1,9

# Target: ScMyo5
# Test: as above
# Procedure: as §1
row,Binder,SPOT peptide array binding signal intensity
1,B1,11

# Target: ScNbp2
# Test: as above
# Procedure: as §1
row,Binder,SPOT peptide array binding signal intensity
1,B1,76.5

# Target: ScPex13
# Test: as above
# Procedure: as §1
row,Binder,SPOT peptide array binding signal intensity
1,B1,8.25

# Target: ScRvs167
# Test: as above
# Procedure: as §1
row,Binder,SPOT peptide array binding signal intensity
1,B1,31.8

# Target: ScSho1
# Test: as above
# Procedure: as §1
row,Binder,SPOT peptide array binding signal intensity
1,B1,688

# Target: ScSla1-D1-D2
# Test: as above
# Procedure: as §1
row,Binder,SPOT peptide array binding signal intensity
1,B1,611

# Target: ScSla1-D3
# Test: as above
# Procedure: as §1
row,Binder,SPOT peptide array binding signal intensity
1,B1,25

# Target: SpAbp1-D1
# Test: as above
# Procedure: as §1
row,Binder,SPOT peptide array binding signal intensity
1,B1,30.5

# Target: SpBbc1
# Test: as above
# Procedure: as §1
row,Binder,SPOT peptide array binding signal intensity
1,B1,18

# Target: SpBzz1-D1
# Test: as above
# Procedure: as §1
row,Binder,SPOT peptide array binding signal intensity
1,B1,225

# Target: SpBzz1-D2
# Test: as above
# Procedure: as §1
row,Binder,SPOT peptide array binding signal intensity
1,B1,≤ 0
2,B2,≤ 0

# Target: SpCyk3
# Test: as above
# Procedure: as §1
row,Binder,SPOT peptide array binding signal intensity
1,B1,4
2,B2,4

# Target: SpHof1
# Test: as above
# Procedure: as §1
row,Binder,SPOT peptide array binding signal intensity
1,B1,367
2,B2,136

# Target: SpHof1-2
# Test: as above
# Procedure: as §1
row,Binder,SPOT peptide array binding signal intensity
1,B1,21.5
2,B2,32.5

# Target: SpHof1-3
# Test: as above
# Procedure: as §1
row,Binder,SPOT peptide array binding signal intensity
1,B1,342
2,B2,403

# Target: SpHse1
# Test: as above
# Procedure: as §1
row,Binder,SPOT peptide array binding signal intensity
1,B1,108
2,B2,366

# Target: SpLsb1
# Test: as above
# Procedure: as §1
row,Binder,SPOT peptide array binding signal intensity
1,B1,1.5
2,B2,3.75

# Target: SpLsb4
# Test: as above
# Procedure: as §1
row,Binder,SPOT peptide array binding signal intensity
1,B1,406
2,B2,47

# Target: SpMyo1
# Test: as above
# Procedure: as §1
row,Binder,SPOT peptide array binding signal intensity
1,B1,19
2,B2,2.5

# Target: SpNbp2
# Test: as above
# Procedure: as §1
row,Binder,SPOT peptide array binding signal intensity
1,B1,42
2,B2,492

# Target: SpPex13
# Test: as above
# Procedure: as §1
row,Binder,SPOT peptide array binding signal intensity
1,B1,15
2,B2,8.5

# Target: SpRvs167
# Test: as above
# Procedure: as §1
row,Binder,SPOT peptide array binding signal intensity
1,B1,12.2
2,B2,12.7

# Target: SpSla1-D1-D2
# Test: as above
# Procedure: as §1
row,Binder,SPOT peptide array binding signal intensity
1,B1,≤ 0
2,B2,3

# Target: SpSla1-D3
# Test: as above
# Procedure: as §1
row,Binder,SPOT peptide array binding signal intensity
1,B1,8
2,B2,16.5
